About 79,000 compounds went through this panel and 15% of them were active in at least one assay; those are over-represented in the sample as a whole. Activity calls are given as the source filed them. Cut-off read from the data, not from the text of the source: active = growth inhibition above about 70%; inactive = the rest.
Legend:
[1] = NCI Yeast Anticancer Drug Screen. Data for the rad52 strain (AID 147);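 note: 0% = growth of vehicle-treated control cultures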; conditions: S. cerevisiae rad52 mutant growth inhibition, active compounds read high
In short: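 Growth of repair-deficient yeast cells was compared between compound-treated and vehicle-treated cultures to give percent inhibition.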

[2] = NCI Yeast Anticancer Drug Screen. Data for the wt1 strain (AID 149);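 note: 0% = growth of vehicle-treated wt1 cultures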; conditions: S. cerevisiae wt1 strain (SPY 50644) growth inhibition, active compounds read high
In short: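 wt1 strain grown with compound or vehicle; inhibition taken from the growth difference.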

[3] = NCI Yeast Anticancer Drug Screen. Data for the rad50EPP+ strain (AID 151);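 note: 0% = growth of vehicle-treated control cultures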; conditions: S. cerevisiae rad50 mutant strain, active compounds read high
In short: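 Measured: growth inhibition of rad50EPP+ yeast. Reference: vehicle-treated controls. Screen uses strains with defined genetic alterations in DNA damage repair or cell cycle control.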

[4] = NCI Yeast Anticancer Drug Screen. Data for the mgt1 strain (AID 153); conditions: S. cerevisiae mgt1 mutant growth inhibition, active compounds read high
In short: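 Compounds were applied to mgt1 mutant yeast, and growth was then compared against vehicle-treated control cultures to give percent inhibition.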

[5] = NCI Yeast Anticancer Drug Screen. Data for the rad50 strain (AID 155);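 note: 0% = growth of vehicle-only cultures of the same strain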; conditions: S. cerevisiae rad50 strain growth inhibition, active compounds read high
In short: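 DNA repair mutant yeast, compound exposure, growth read-out; inhibition is taken relative to vehicle.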

[6] = NCI Yeast Anticancer Drug Screen. Data for the mec2-1 strain (AID 157); conditions: S. cerevisiae mec2-1 strain, active compounds read high
In short: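 Compounds were applied to mec2-1 yeast cells. Their growth was then compared with that of vehicle-treated cultures to give growth inhibition.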

[7] = NCI Yeast Anticancer Drug Screen. Data for the rad14 strain (AID 159);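 note: 0% = growth of vehicle-treated control cultures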; conditions: S. cerevisiae rad14 strain growth inhibition, active compounds read high
In short: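 DNA repair-defective yeast, compound-exposed; % growth inhibition derived by comparison with vehicle-treated controls.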

[8] = NCI Yeast Anticancer Drug Screen. Data for the CLN2oe strain (AID 163);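 note: 0% = growth of vehicle-only control cultures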; conditions: S. cerevisiae CLN2oe strain, active compounds read high
In short: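 Cells of an engineered yeast line with disturbed cell-cycle regulation are treated with compound. Inhibition of growth is then calculated relative to the vehicle-treated reference.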

[9] = NCI Yeast Anticancer Drug Screen. Data for the cln2 rad14 strain (AID 165);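 note: 0% = growth equal to vehicle treated cultures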; conditions: S. cerevisiae cln2 rad14 strain, active compounds read high
In short: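 Strain: cln2 rad14 yeast, altered in cell cycle control and DNA damage repair. Read-out: growth inhibition vs vehicle.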

[10] = NCI Yeast Anticancer Drug Screen. Data for the bub3 strain (AID 167); conditions: S. cerevisiae bub3 mutant strain, active compounds read high
In short: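 In this screen, a yeast mutant lacking normal mitotic checkpoint function is challenged with compound. Relative growth versus vehicle gives the inhibition value.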

[11] = NCI Yeast Anticancer Drug Screen. Data for the wt2 strain (AID 169);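 note: 0% = growth of vehicle-treated yeast cultures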; conditions: S. cerevisiae wt2 strain growth inhibition, active compounds read high
In short: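 Growth of compound-treated yeast is measured and expressed as inhibition relative to vehicle-only controls.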

[12] = NCI Yeast Anticancer Drug Screen. Data for the mlh1 strain (AID 171);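 note: 0% = growth of vehicle-treated control cultures of the same strain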; conditions: S. cerevisiae mlh1 strain growth inhibition, active compounds read high
In short: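 Test agents were incubated with yeast bearing a defined DNA damage repair or cell cycle control alteration; values are growth inhibition normalised to vehicle-treated cultures.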

[13] = NCI Yeast Anticancer Drug Screen. Data for the sgs1 strain (AID 173);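 note: 0% = growth of vehicle-only control cultures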; conditions: S. cerevisiae sgs1 mutant, active compounds read high
In short: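 Strain with an altered DNA repair or cell cycle pathway exposed to compound. Growth then measured. Value = inhibition versus vehicle control.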

[14] = NCI Yeast Anticancer Drug Screen. Data for the mlh1 rad18 strain (AID 175); conditions: S. cerevisiae mlh1 rad18 strain growth inhibition, active compounds read high
In short: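 A repair-deficient yeast strain is exposed to test compound, and growth is scored relative to vehicle-treated controls.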

[15] = NCI Yeast Anticancer Drug Screen. Data for the rad18 strain (AID 177); conditions: S. cerevisiae rad18 mutant growth inhibition, active compounds read high
In short: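 DNA-repair-defective yeast; compound treatment; growth inhibition scored against vehicle.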

[16] = NCI Yeast Anticancer Drug Screen. Data for the sgs1 mgt1 strain (AID 161);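 note: 0% = growth of cultures given vehicle only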; conditions: S. cerevisiae sgs1 mgt1 strain, at 5.0 µM (retest, dose inferred, filed as 0.5), active compounds read high
In short: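 Percent growth inhibition was derived by comparing compound-exposed mutant yeast with vehicle-exposed cultures. The strain carries alterations in DNA damage repair.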

[17] = at 5.0 µM (retest, dose inferred, filed as 0.5)
[18] = at 50.0 µM (retest, dose inferred, filed as 5.0)

Measured: growth inhibition

CCC(=O)Oc1ccc(/C=N/NC(N)=S)nc1
active: [6]; [18] 95% | [6]; at 50.0 µM 87.4% | [6]; at 100.0 µM 91%
inactive: [1]; at 1.2 µM -6% | [1]; at 3.7 µM -11% | [1]; at 11.0 µM 4% | [1]; at 33.0 µM 13% | [1]; at 100.0 µM 18% | [2]; at 1.2 µM 0% | [2]; at 3.7 µM 7% | [2]; at 11.0 µM 7% | [2]; at 33.0 µM 13% | [2]; at 100.0 µM 19% | [3]; at 1.2 µM 0% | [3]; at 3.7 µM -5% | [3]; at 11.0 µM -9% | [3]; at 33.0 µM -11% | [3]; at 100.0 µM -12% | [4]; at 1.2 µM -1% | [4]; at 3.7 µM -3% | [4]; at 11.0 µM -2% | [4]; at 33.0 µM -5% | [4]; at 100.0 µM -4% | [5]; at 1.2 µM -7% | [5]; at 3.7 µM -11% | [5]; [17] -6% | [5]; at 11.0 µM -12% | [5]; at 33.0 µM 3% | [5]; [18] 6% | [5]; at 50.0 µM 22.4% | [5]; at 100.0 µM 21% | [6]; at 1.2 µM -2% | [6]; at 3.7 µM 0% | [6]; [17] 0% | [6]; at 11.0 µM 0% | [6]; at 33.0 µM 37% | [7]; at 1.2 µM 1% | [7]; at 3.7 µM 1% | [7]; at 11.0 µM 3% | [7]; at 33.0 µM 10% | [7]; at 100.0 µM 12% | [8]; at 1.2 µM -5% | [8]; at 3.7 µM -8% | [8]; at 11.0 µM -11% | [8]; at 33.0 µM -11% | [8]; at 100.0 µM -9% | [9]; [17] -5% | [9]; [18] -14% | [9]; at 50.0 µM 4% | [10]; at 1.2 µM -7% | [10]; at 3.7 µM -4% | [10]; [17] -8% | [10]; at 11.0 µM -15% | [10]; at 33.0 µM -18% | [10]; [18] -13% | [10]; at 50.0 µM 17.1% | [10]; at 100.0 µM -15% | [11]; at 1.2 µM 2% | [11]; at 3.7 µM 7% | [11]; at 11.0 µM 16% | [11]; at 33.0 µM 35% | [11]; at 100.0 µM 34% | [12]; at 1.2 µM -8% | [12]; at 3.7 µM -3% | [12]; at 11.0 µM -6% | [12]; at 33.0 µM -8% | [12]; at 100.0 µM 3% | [13]; at 1.2 µM -16% | [13]; at 3.7 µM -11% | [13]; at 11.0 µM -2% | [13]; at 33.0 µM 9% | [13]; at 100.0 µM 11% | [14]; [17] -2% | [14]; [18] 19% | [14]; at 50.0 µM 26.1% | [15]; at 1.2 µM -4% | [15]; at 3.7 µM 1% | [15]; at 11.0 µM -3% | [15]; at 33.0 µM -8% | [15]; at 100.0 µM -5%

N#C/C(=C/c1c(Cl)cccc1Cl)C(N)=O
inactive: [1]; at 1.2 µM 0% | [1]; at 3.7 µM 5% | [1]; at 11.0 µM 13% | [1]; at 33.0 µM 63% | [2]; at 1.2 µM 13% | [2]; at 3.7 µM 13% | [2]; at 11.0 µM 10% | [2]; at 33.0 µM 47% | [3]; at 1.2 µM -24% | [3]; at 3.7 µM -29% | [3]; at 11.0 µM -30% | [3]; at 33.0 µM -24% | [3]; at 100.0 µM 57% | [4]; at 1.2 µM -4% | [4]; at 3.7 µM -15% | [4]; at 11.0 µM 1% | [4]; at 33.0 µM 63% | [5]; at 1.2 µM -10% | [5]; at 3.7 µM 3% | [5]; [17] 47% | [5]; at 11.0 µM 3% | [5]; at 33.0 µM 69% | [6]; at 1.2 µM -26% | [6]; at 3.7 µM -8% | [6]; [17] 46% | [6]; at 11.0 µM -7% | [6]; at 33.0 µM 58% | [7]; at 1.2 µM -3% | [7]; at 3.7 µM -15% | [7]; at 11.0 µM -1% | [7]; at 33.0 µM 55% | [16] -1% | [9]; [17] 45% | [10]; at 1.2 µM -5% | [10]; at 3.7 µM 4% | [10]; [17] 37% | [10]; at 11.0 µM 14% | [10]; at 33.0 µM 65% | [11]; at 1.2 µM -16% | [11]; at 3.7 µM -2% | [11]; at 11.0 µM -2% | [11]; at 33.0 µM 58% | [12]; at 1.2 µM -16% | [12]; at 3.7 µM -15% | [12]; at 11.0 µM 0% | [13]; at 1.2 µM 15% | [13]; at 3.7 µM 9% | [13]; at 11.0 µM 21% | [14]; [17] 34% | [14]; at 50.0 µM 61.7% | [15]; at 1.2 µM -19% | [15]; at 3.7 µM -11% | [15]; at 11.0 µM 6%
active: [1]; at 100.0 µM 96% | [2]; at 100.0 µM 96% | [4]; at 100.0 µM 98% | [5]; at 50.0 µM 77.2% | [5]; at 100.0 µM 97% | [6]; at 50.0 µM 74.8% | [6]; at 100.0 µM 97% | [7]; at 100.0 µM 97% | [10]; [18] 96% | [10]; at 100.0 µM 97% | [11]; at 100.0 µM 96% | [12]; at 33.0 µM 71% | [12]; at 100.0 µM 97% | [13]; at 33.0 µM 74% | [13]; at 100.0 µM 98% | [14]; [18] 76% | [15]; at 33.0 µM 81% | [15]; at 100.0 µM 97%

COc1ccc2c(c1)[nH]c1c(/C=C/c3ccccc3)nccc12
active: [1]; at 100.0 µM 97% | [2]; at 100.0 µM 97% | [3]; at 100.0 µM 78% | [4]; at 33.0 µM 94% | [4]; at 100.0 µM 98% | [5]; at 33.0 µM 78% | [5]; [18] 93% | [5]; at 50.0 µM 89.5% | [5]; at 100.0 µM 96%
inactive: [1]; at 1.2 µM 9% | [1]; at 3.7 µM -8% | [1]; at 11.0 µM -2% | [1]; at 33.0 µM 50% | [2]; at 1.2 µM -34% | [2]; at 3.7 µM -32% | [2]; at 11.0 µM -18% | [2]; at 33.0 µM 41% | [3]; at 1.2 µM 0% | [3]; at 3.7 µM 7% | [3]; at 11.0 µM 13% | [3]; at 33.0 µM 46% | [4]; at 1.2 µM 9% | [4]; at 3.7 µM 3% | [4]; at 11.0 µM 18% | [5]; at 1.2 µM 31% | [5]; at 3.7 µM 29% | [5]; [17] 44% | [5]; at 11.0 µM 23% | [6]; at 1.2 µM -9% | [6]; at 3.7 µM -6%

Source: PubChem BioAssay (NCI)
